Calls of active or inactive are those of the source. Where a call stands in place of a potency, no number is given. Calls come from the whole dose curve.
These molecules were tested against Gonadotropin-releasing hormone receptor (Homo sapiens) (UniProt P30968) (assay: Human gonadotropin-releasing hormone receptor (GnRHR) small molecule agonists, calcium flux assay in GnRHR-HEK293 cells (AID 1920063; note: nearly all actives have a fitted effect of over 35% in size)). Conditions: calcium flux fluorescence, agonist mode; series mostly up to 57.6 µM.
Sequence of Gonadotropin-releasing hormone receptor (Homo sapiens) (P30968 whole entry, looked up): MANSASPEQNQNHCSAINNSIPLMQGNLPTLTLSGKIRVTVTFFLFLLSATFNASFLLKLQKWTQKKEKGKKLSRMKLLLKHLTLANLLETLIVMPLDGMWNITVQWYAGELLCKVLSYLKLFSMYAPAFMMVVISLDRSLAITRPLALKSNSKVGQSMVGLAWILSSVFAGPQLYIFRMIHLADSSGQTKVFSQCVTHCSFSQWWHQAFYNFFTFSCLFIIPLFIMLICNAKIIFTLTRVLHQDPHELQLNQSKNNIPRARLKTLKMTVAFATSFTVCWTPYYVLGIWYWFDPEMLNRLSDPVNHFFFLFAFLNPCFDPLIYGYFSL
Summary of the method: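 HEK293 cells stably expressing human GnRHR were plated 18 h at 37 °C, loaded with calcium dye 1 h at 37 °C, then given compound in agonist mode; fluorescence (Ex/Em 480/540) read kinetically for 3 min at 1 s intervals.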
With `CC(O)CC(C)(C)O` (stereo not given) the Potency was “inactive”.
With `O=C(c1ccc(O)cc1)c1ccc(O)cc1O` the Potency was “inactive”.
`CCNc1ccccc1` was tested, and the Potency was “inactive”.
For `CCO[Si](CCCNC(N)=O)(OCC)OCC`, the Potency was “inactive”.
With `C=C(C)C(=O)OCCOC(=O)C(=C)C` the Potency was “inactive”.
For `C#C[C@]1(O)CC[C@H]2[C@@H]3CCC4=Cc5oncc5C[C@]4(C)[C@H]3CC[C@@]21C`, the Potency was “inactive”.
For `CC1(C)NC(=O)N(c2ccc([N+](=O)[O-])c(C(F)(F)F)c2)C1=O`, the Potency was “inactive”.
In the case of `O=C(C1CCCCC1)N1CC(=O)N2CCc3ccccc3C2C1` (stereo not given), the Potency is reported as “inactive”.
For `C[N+](C)(C)CCCCCC[N+](C)(C)C`, the Potency was “inactive”.
In the case of `CC(C)=CCl`, the Potency is reported as “inactive”.
In the case of `C/C=C1/CC2C=CC1C2` (stereo not given), the Potency is reported as “inactive”.
With `COC(=O)c1ccccc1O` the Potency was “inactive”.
For `CC(=O)Oc1ccc(C)cc1`, the Potency was “inactive”.
With `Cc1ccc(C)c(OCCCC(C)(C)C(=O)O)c1` the Potency was “inactive”.
For `S=c1nc[nH]c2nc[nH]c12`, the Potency was “inactive”.
`CC(C)(CO)CO` was tested, and the Potency was “inactive”.
`NC(CO)(CO)CO` was tested, and the Potency was “inactive”.
In the case of `N=C(N)c1ccc(OCCCCCOc2ccc(C(=N)N)cc2)cc1`, the Potency is reported as “inactive”.
`CCCCCCCC(=O)OCC(O)CO` (stereo not given) was tested, and the Potency was “inactive”.
With `CCCCCCCCCCCCCC(=O)O` the Potency was “inactive”.
In the case of `O=C(OCc1ccccc1)c1ccccc1`, the Potency is reported as “inactive”.
`CN(C)c1ccc(C(=C2C=CC(=[N+](C)C)C=C2)c2ccccc2)cc1` was tested, and the Potency was “inactive”.
For `Cc1ccc(C(=O)O)o1`, the Potency was “inactive”.
With `O=[Se](O)O` the Potency was “inactive”.
With `CC(=O)c1nccs1` the Potency was “inactive”.
`Cc1cc(C2(c3cc(C)c(O)cc3C)OS(=O)(=O)c3ccccc32)c(C)cc1O` was tested, and the Potency was “inactive”.
In the case of `CC12CCC(CC1)C(C)(C)O2`, the Potency is reported as “inactive”.
`COc1cc(C=O)ccc1O` was tested, and the Potency was “inactive”.
`O=C(O)c1cn(-c2ccc(F)cc2)c2cc(N3CCNCC3)c(F)cc2c1=O` was tested, and the Potency was “inactive”.
In the case of `CC(=O)Nc1ccccc1`, the Potency is reported as “inactive”.

— PubChem BioAssay (Tox21)
